# A selection: hits, their analogues and other compounds. The true share with any hit is near 6.6%.
# TGFb inhibitor = qHTS for Inhibitors of TGF-b | AID 588855, 2011 | 410,000 compounds, 1.2% hits | HepG2 CAGA-GFP TGF-b/SMAD3 reporter, GFP fluorescence, 18 h; TGF-beta stimulated, 500 pg/mL final | Potency, µM (highest dose often 46.1 µM), for the others: at the highest dose activity, negative = inhibition, actives largely listed as inhibitors; note: % is set by controls: 0 for no effect and ±100 for the full control effect; nearly all actives have a fitted effect of over 65% in size
#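 HEPG2 CAGA-GFP reporter cells (1000/well, DMEM with 1% FBS) received compounds, then recombinant TGF-beta at 500 pg/mL final for 18 hours at 37 degrees C. Per-cell GFP summed per well was normalised to unstimulated and stimulated DMSO controls before curve fitting.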
# HepG2 tox-1 = qHTS for Inhibitors of TGF-b: Cytotox Counterscreen; HepG2 CAGA-GFP viability, ATP luminescence, 18 h; Potency, µM (titrated, usually from 46.1 µM), without a hit: top-dose activity change, negative = cytotoxicity, hits mostly cytotoxic; 410,000 compounds, 0.76% hits; AID 588856, 2011
#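 HepG2 CAGA-GFP cells (1000/well, DMEM with 1% FBS) received compound, then TGF-beta at 500 pg/mL final, and were incubated 18 hours at 37 degrees C. Viability was read by CellTiter-Glo luminescence. Media-only wells were set as complete cell-killing and DMSO as no toxicity.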
# HT1080 IDH1KD tx = qHTS for induction of synthetic lethality in tumor cells producing 2HG: qHTS for the HT-1080-IDH1KD cell line; HT-1080 IDH1 knockdown viability, ATP luminescence, 48 h; 360,000 compounds, 2% hits; Potency, µM (series often up to 46.1 µM), inactives show top-dose activity, negative = toxicity, actives largely listed as cytotoxic;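 note: 0% = DMSO wells and -100% = cell-free medium wells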
#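 Cytotoxicity counter-line: IDH1KD HT-1080, 48 h, CellTiter-Glo. Curves classed by r2, magnitude and activity.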
# KB-V1 cytotox = qHTS assay for MDR1-selective chemotherapeutics: Primary screen using the drug-selected MDR subline cells KB-V1; KB-V1 MDR cells viability, CellTiter-Glo, 72 h; Potency, µM (doses to about 46.1 µM), actives largely listed as cytotoxic; 400,000 compounds, 3.4% hits; AID 1347076, 2019; note: % is set by controls: 0 for no effect and ±100 for the full control effect; nearly all actives have a fitted effect of over 60% in size
#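 Cytotoxicity via CellTiter-Glo luminescence after 72 h compound exposure at 37 degrees C. Cells: drug-selected KB-V1 line, DMEM phenol-red free plus 10% FBS. Compounds tested at multiple concentrations; normalized data fitted to concentration-effect curves.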
# KB-3-1 cytotox = qHTS assay for MDR1-selective chemotherapeutics: Primary screen using the parental adenocarcinoma cell KB-3-1. 400,000 compounds, 1.4% hits. KB-3-1 viability, CellTiter-Glo ATP luminescence, 72 h. Potency, µM (highest dose often 46.1 µM), most hits filed as cytotoxic; note: % is set by controls: 0 for no effect and ±100 for the full control effect; nearly all actives have a fitted effect of over 60% in size
#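 Parental KB-3-1 adenocarcinoma cells in phenol-red-free DMEM with 10% FBS were pin-treated with compounds at several concentrations, incubated 72 h at 37 °C, and viability read by CellTiter-Glo luminescence; concentration-effect curves were fitted after normalization.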
# HT1080NT lethal = qHTS for induction of synthetic lethality in tumor cells producing 2HG: qHTS for the HT-1080-NT fibrosarcoma cell line | 360,000 compounds, 1.6% hits | Potency, µM (series often up to 46.1 µM), for the others: at the highest dose activity, negative = less viability, most hits filed as cytotoxic | HT-1080-NT fibrosarcoma viability, CellTiter-Glo ATP luminescence, 48 h;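 note: NT is the 2HG producing partner of a matched IDH1 knockdown line; 0% = DMSO-treated cells and -100% = media-only wells without cells; nearly all actives have a fitted effect of over 55% in size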
#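 Fibrosarcoma NT cells, 750 per well in 5% FBS RPMI, were exposed to compound for 48 hours. Viability: CellTiter-Glo luminescence.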
# TGFb confirm = qHTS for Inhibitors of TGF-b: Confirmation of Cherry Picks. shares compounds with TGFb inhibitor. HepG2 CAGA-GFP TGF-b reporter, GFP fluorescence, 18 h; cells stimulated with TGF-beta, 500 pg/mL. Potency, µM (top dose mostly 46.1 µM), without a hit: top-dose activity, negative = inhibition, most hits filed as inhibitors. 1,600 compounds, 63% hits. AID 720534, 2013; note: % is set by controls: 0 for no effect and ±100 for the full control effect; nearly all actives have a fitted effect of over 65% in size
# HepG2 tox-2 = qHTS for Inhibitors of TGF-b: Cytotox Counterscreen for Cherry Picks | shares compounds with TGFb inhibitor | HepG2 CAGA-GFP viability, ATP luminescence, 18 h; cells stimulated with TGF-beta, 500 pg/mL | Potency, µM (highest dose often 46.1 µM), inactives show at the highest dose activity, negative = cytotoxicity, hits mostly inhibitors | 1,600 compounds, 27% hits; note: % is set by controls: 0 for no effect and ±100 for the full control effect; nearly all actives have a fitted effect of over 70% in size
# TGFb CCL64 inh = qHTS for Inhibitors of TGF-b: CCL64 Cells Orthogonal Assay for Cherry Picks; shares compounds with TGFb inhibitor; CCL64 CAGA-GFP reporter, TGF-b stimulated, GFP fluorescence, 18 h; Potency, µM (doses to about 46.1 µM), inactives show top-dose activity, negative = inhibition, most hits filed as inhibitors; 1,600 compounds, 41% hits; AID 720536, 2013; note: nearly all actives have a fitted effect of over 65% in size
# COP TGFb inh = qHTS for Inhibitors of TGF-b: Hit Validation in HepG2 Cells using COP promoter; shares compounds with TGFb inhibitor; 1,600 compounds, 3% hits; Potency, µM (top dose mostly 46.1 µM), for the others: at the highest dose activity, negative = inhibition, usual class: inhibitors; HepG2 COP-GFP TGF-b reporter, GFP fluorescence, 18 h; cells stimulated by added recombinant TGF-beta; note: nearly all actives have a fitted effect of over 70% in size
# An asterisk follows results filed as active; i = inactive; ? = inconclusive; . = no result given. Calls come from the whole dose curve; as a rule, active = well fitted curve in the direction sought with a large enough effect; inconclusive = small, poorly fitted or top-dose-only effect, or another doubt; inactive = no such curve, though single readings can be large; an effect the other way counts as inactive or inconclusive. Potency is the fitted concentration of half-maximal effect.
SMILES,TGFb inhibitor,HepG2 tox-1,HT1080 IDH1KD tx,KB-V1 cytotox,KB-3-1 cytotox,HT1080NT lethal,TGFb confirm,HepG2 tox-2,TGFb CCL64 inh,COP TGFb inh
CCCCCCN1C[C@H](n2cc(-c3ccc(F)cc3)nn2)[C@@H](O)C[C@@H]1c1ccc(Cl)cc1,7.08µM*,11.2µM*,?,?,?,?,20.6µM*,?,18.4µM*,?
COc1ccc(-c2c/c(=N\c3nc(-c4ccccc4)c(C)s3)c3ccccc3o2)cc1O,8.91µM*,-14.5%,5.8µM*,5.8µM*,5.17µM*,5.8µM*,8.2µM*,?,4.11µM*,36.7%
CCc1cccc(NC(=O)CSc2n[nH]c(-c3ccccc3Cl)n2)c1,-61.1%,-29.4%,.,?,?,.,.,.,.,.
O=C(NCCc1ccc(Cl)cc1)c1cc(-c2ccc(Cl)cc2)n[nH]1,9.2%,-2.7%,.,i,i,.,.,.,.,.
O=[N+]([O-])c1ccc(-c2csc(Nc3ccccc3)n2)cc1,.,.,-24.2%,.,.,-20.8%,.,.,.,.
Cc1ccc(NC(=O)c2cc(C(=O)c3cc(Cl)ccc3O)cn(-c3ccc(C)cc3)c2=O)cc1,7.94µM*,-35.4%,-6.8%,18.4µM*,?,-0.8%,?,?,?,1.6%
Cc1ccc(F)cc1NC(=O)COC(=O)c1ccc(S(C)(=O)=O)c([N+](=O)[O-])c1,-4.3%,-5.7%,.,i,?,.,.,.,.,.
COc1ccccc1CNC(=O)C(Cc1c[nH]c2ccccc12)NC(=O)OCc1ccccc1 (stereo not drawn),11.2µM*,-10.3%,-13.0%,18.4µM*,?,-16.2%,?,?,?,25.2%
CCOc1ccc(C(=O)N2CC(=O)Nc3ccc(C)cc3C2c2ccc(F)cc2)cc1OCC (stereo not drawn),?,-23.4%,.,i,i,.,.,.,.,.
COC(=O)c1ccc(NC(=O)CSc2ccc(-c3sc(-c4ccccc4)nc3C)nn2)cc1,-1.3%,-2.9%,.,.,.,.,.,.,.,.
CCOc1ccccc1NC(=O)Cn1c(=O)n(CCCC(=O)NCCOC)c(=O)c2cc(OC)c(OC)cc21,-0.7%,-9.3%,.,i,i,.,.,.,.,.
O=S(=O)(Nc1cccc2ncccc12)c1cccs1,6.31µM*,-41.2%,?,?,?,-8.5%,14.6µM*,?,6.51µM*,39.6%
Cc1ccc(-c2csc(NC(=O)CCNC(=O)c3ccc(Cl)cc3)n2)cc1,?,-63.9%,-0.7%,i,i,-7.2%,-17.2%,2.2%,?,4.9%
CC(C)NC(=O)N(C)C[C@H]1Oc2ccc(NS(=O)(=O)c3ccc(Cl)cc3)cc2CC(=O)N([C@@H](C)CO)C[C@@H]1C,?,-21.7%,4.5%,i,i,10.8%,-9.0%,3.3%,1.7%,2.8%
CCCCN(CC)C(=O)CSc1nc2n[nH]c(C)c2c(=N)n1-c1cccc(C)c1,7.08µM*,-30.4%,-22.8%,?,i,-25.4%,?,-18.1%,?,10.9%
CC1CC(C)C(=O)C(C(CC2CC(=O)NC(=O)C2)OC(=O)CC(=O)c2ccccc2)C1 (stereo not drawn),2.24µM*,-8.8%,?,?,2.59µM*,?,0.411µM*,?,2.59µM*,23.9%
O=C(NCc1cccnc1)/C(=C/c1ccc(Cl)cc1)NC(=O)c1ccccc1,8.2%,19.1%,8.7%,i,i,-0.1%,.,.,.,.
COCc1cc(Sc2ccc(Cl)cc2)nc(C)n1,-0.6%,-16.4%,-3.6%,i,i,-11.7%,.,.,.,.
COc1cc(-c2cc(C(=O)N(C)Cc3ccccc3)c3ccccc3n2)cc(OC)c1OC,26.9%,-30.2%,-17.3%,?,?,-7.2%,.,.,.,.
CC(=O)c1cccc(NC(=O)/C=C/c2ccc([N+](=O)[O-])s2)c1,7.08µM*,-57.5%,?,20.6µM*,?,?,4.11µM*,11.6µM*,2.06µM*,-2.0%
Cc1ccc(Cn2ncc3c(NCCCN4CCOCC4)ncnc32)cc1,3.8%,-8.7%,-1.5%,i,i,0.4%,.,.,.,.
COc1ccccc1CNC(=O)CN1N=C(c2ccccc2)CCC1=O,-16.5%,-7.8%,.,.,.,.,.,.,.,.
C=C1C2=C(C(=O)N1OC)[C@@H](O)[C@@](C)(O)[C@@H](CCCCC)O2,12.6µM*,-25.6%,?,i,18.4µM*,?,?,-1.5%,-6.9%,9.1%
C[C@H](CO)N1C[C@H](C)[C@@H](CN(C)Cc2ccc(Oc3ccccc3)cc2)Oc2c(NC(=O)c3ccncc3)cccc2C1=O,14.1µM*,-0.3%,-20.8%,i,i,-23.1%,23.1µM*,?,?,37.3%
COc1ccccc1NC(=S)N=Nc1c(O)[nH]c2ccc(Br)cc12,?,11.4%,-21.1%,?,2.31µM*,7.7%,?,?,3.26µM*,-2.6%
C#CC[N+]1(CC#Cc2ccccc2)CCCC1,1.1%,4.7%,3.0%,i,?,4.3%,.,.,.,.
C/C(=N/NC(=O)c1cc(-c2cccc([N+](=O)[O-])c2)n[nH]1)c1cccc(O)c1,-4.4%,-39.7%,-2.9%,i,?,-5.2%,.,.,.,.

# Screening results: PubChem BioAssay, National Center for Advancing Translational Sciences (NCATS)
